Data from PubChem BioAssay (NCI).
About 83,000 compounds went through this panel and 20% of them were active in at least one assay; those are over-represented in the sample as a whole.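 Cell lines were cultured in 96-well plates, exposed to a single compound concentration, and assessed for percent growth 48 hours later.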 Active and inactive are the calls of the source. How the source made its calls: active means growth percent below 10; inactive means the rest.

Legend:
Test in all cases: NCI-60 one-dose screen, 48 h (100 = growth as untreated, 0 = no growth, -100 = all killed)
Details in all cases: 10 µM unless noted
DU-145 prostate = system: DU-145 prostate
K-562 leukemia = system: K-562 leukemia
MALME-3M melanoma = system: MALME-3M melanoma
MDA-MB-231 breast = system: MDA-MB-231 breast
RXF 393 renal = system: RXF 393 renal
SF-268 CNS = system: SF-268 CNS
SF-295 CNS = system: SF-295 CNS
SF-539 CNS = system: SF-539 CNS
UACC-257 melanoma = system: UACC-257 melanoma
M14 melanoma = system: M14 melanoma
HCT-15 colon = system: HCT-15 colon
SNB-75 CNS = system: SNB-75 CNS
SNB-19 CNS = system: SNB-19 CNS
U251 CNS = system: U251 CNS
PC-3 prostate = system: PC-3 prostate
SK-MEL-5 melanoma = system: SK-MEL-5 melanoma
UACC-62 melanoma = system: UACC-62 melanoma
LOX IMVI melanoma = system: LOX IMVI melanoma
SK-MEL-28 melanoma = system: SK-MEL-28 melanoma
HT29 colon = system: HT29 colon

Measured: growth

N#C/C(=C\c1ccc(F)cc1)n1nc2cccc(F)c2n1
inactive: DU-145 prostate 37.6% | K-562 leukemia 13.3% | MALME-3M melanoma 52.9% | MDA-MB-231 breast 49% | RXF 393 renal 12.8% | SF-268 CNS 71.4% | SF-295 CNS 76.1% | UACC-257 melanoma 61% | M14 melanoma 25.8% | HCT-15 colon 30.6% | SNB-19 CNS 63.6% | U251 CNS 28.1% | PC-3 prostate 53.7% | SK-MEL-5 melanoma 73% | UACC-62 melanoma 45.7% | LOX IMVI melanoma 20.6% | SK-MEL-28 melanoma 53.2%
active: SF-539 CNS 7.78% | SNB-75 CNS 0.195%

CCCCCCn1c(-c2ccc(C(=O)O/N=C(\N)c3ccc4c(c3)OCO4)cc2)nc(-c2ccccc2)c1-c1ccccc1
inactive: MALME-3M melanoma 28.1% | MDA-MB-231 breast 26.3% | SF-268 CNS 41.1% | SF-295 CNS 30.6% | UACC-257 melanoma 62% | M14 melanoma 56.2% | SNB-19 CNS 55.3% | PC-3 prostate 23.2% | SK-MEL-5 melanoma 62% | UACC-62 melanoma 48.1% | SK-MEL-28 melanoma 59.1%
active: DU-145 prostate 0.0183% | K-562 leukemia -29.7% | RXF 393 renal -27.2% | SF-539 CNS -30.2% | HCT-15 colon 7.82% | SNB-75 CNS -6.91% | U251 CNS 8.25% | LOX IMVI melanoma -95.1%

COc1ccc(CNC(=O)[C@H](O)[C@@H](N)Cc2ccccc2)cc1
inactive: DU-145 prostate 113% | K-562 leukemia 98.4% | MALME-3M melanoma 108% | MDA-MB-231 breast 100% | RXF 393 renal 107% | SF-268 CNS 92.7% | SF-295 CNS 97.9% | SF-539 CNS 97.2% | UACC-257 melanoma 108% | M14 melanoma 105% | HCT-15 colon 107% | SNB-75 CNS 86% | SNB-19 CNS 102% | U251 CNS 101% | PC-3 prostate 108% | SK-MEL-5 melanoma 105% | UACC-62 melanoma 96.6% | LOX IMVI melanoma 97.6% | SK-MEL-28 melanoma 107%

O=C(Nc1ccc(F)cc1F)c1cc(F)ccc1O
inactive: DU-145 prostate 21.9% | MDA-MB-231 breast 10.8% | SF-268 CNS 15.8% | SF-539 CNS 17.1% | M14 melanoma 25.6% | HCT-15 colon 12.4% | SNB-75 CNS 10.6% | SNB-19 CNS 10.7% | U251 CNS 10.6% | PC-3 prostate 13.5% | SK-MEL-28 melanoma 21.9%
active: K-562 leukemia 9.5% | MALME-3M melanoma -25.7% | RXF 393 renal 2.57% | SF-295 CNS 6.99% | UACC-257 melanoma -8.33% | SK-MEL-5 melanoma -59.1% | UACC-62 melanoma -0.318% | LOX IMVI melanoma 9.88%

CCCCCCN1C(=O)/C(=c2\sc3n(c2=O)C2C(NN=3)N(CC)C(=O)N2CC)c2ccccc21 (stereo not given)
inactive: DU-145 prostate 24.4% | MDA-MB-231 breast 14.8% | RXF 393 renal 25.8% | SF-268 CNS 27.5% | UACC-257 melanoma 39.3% | M14 melanoma 20.3% | SNB-19 CNS 22.5% | PC-3 prostate 15.2% | SK-MEL-5 melanoma 26.8% | UACC-62 melanoma 30.7% | SK-MEL-28 melanoma 35.1%
active: K-562 leukemia 6.81% | MALME-3M melanoma 6.95% | SF-295 CNS -23% | SF-539 CNS -54.9% | HCT-15 colon 1.65% | HT29 colon -24.7% | U251 CNS -21.3%

O=C(Nc1ccc(Cl)cc1F)c1ccccc1O
inactive: DU-145 prostate 43.1% | K-562 leukemia 29.5% | MDA-MB-231 breast 39.1% | RXF 393 renal 42.5% | SF-268 CNS 43.1% | SF-295 CNS 69.7% | SF-539 CNS 48.9% | UACC-257 melanoma 14.1% | M14 melanoma 46.4% | HCT-15 colon 42.7% | HT29 colon 96.4% | SNB-19 CNS 45.8% | PC-3 prostate 59.6% | LOX IMVI melanoma 28.2% | SK-MEL-28 melanoma 29.9%
active: MALME-3M melanoma -6.47% | SK-MEL-5 melanoma -47.5% | UACC-62 melanoma 9.27%

CN1CCN(Cc2ccc(NC(=O)c3cncc(C#Cc4cnccc4C#N)c3)cc2C(F)(F)F)CC1
inactive: DU-145 prostate 65.3% | MALME-3M melanoma 17.2% | MDA-MB-231 breast 68.6% | RXF 393 renal 76.6% | SF-268 CNS 89.9% | SF-295 CNS 96.3% | SF-539 CNS 42% | UACC-257 melanoma 41.1% | M14 melanoma 25.4% | HCT-15 colon 55% | SNB-75 CNS 122% | SNB-19 CNS 102% | PC-3 prostate 91.7% | SK-MEL-5 melanoma 54% | UACC-62 melanoma 41.5% | LOX IMVI melanoma 12.4% | SK-MEL-28 melanoma 30.1%
active: K-562 leukemia 8.21%

CCOc1ccc2nc(SCc3nc4n(n3)S(=O)(=O)c3ccccc3N4C)sc2c1
inactive: DU-145 prostate 25.3% | K-562 leukemia 34.8% | MALME-3M melanoma 10.1% | MDA-MB-231 breast 10.5% | SF-268 CNS 25.9% | UACC-257 melanoma 24.4% | HCT-15 colon 26.9% | SNB-19 CNS 30.6% | U251 CNS 16.3% | PC-3 prostate 19.5% | UACC-62 melanoma 25.9% | LOX IMVI melanoma 19.8% | SK-MEL-28 melanoma 45.7%
active: RXF 393 renal 7.23% | SF-295 CNS 6.74% | SF-539 CNS 8.46% | M14 melanoma 5.88% | SNB-75 CNS -15% | SK-MEL-5 melanoma -23.9%

O=C(N/N=C/c1ccc(Cl)cc1)c1ccc(C(F)(F)F)nc1Nc1cccc(C(F)(F)F)c1
inactive: DU-145 prostate 13.2% | MALME-3M melanoma 50.4% | MDA-MB-231 breast 16% | RXF 393 renal 42.6% | UACC-257 melanoma 20% | M14 melanoma 42.7% | SNB-75 CNS 61.3% | SNB-19 CNS 30.4% | SK-MEL-5 melanoma 33.1% | UACC-62 melanoma 26.7%
active: K-562 leukemia 1.81% | SF-268 CNS 2.52% | SF-295 CNS -22.9% | SF-539 CNS 3.47% | HCT-15 colon -5.13% | U251 CNS 5.89% | PC-3 prostate 9.4% | LOX IMVI melanoma -13.9% | SK-MEL-28 melanoma -2%

COc1cc(C)c(Cc2cnc(N)nc2N)cc1OC
inactive: DU-145 prostate 120% | K-562 leukemia 110% | MALME-3M melanoma 99.3% | MDA-MB-231 breast 109% | RXF 393 renal 123% | SF-268 CNS 108% | SF-295 CNS 103% | SF-539 CNS 98.6% | UACC-257 melanoma 111% | M14 melanoma 105% | HCT-15 colon 113% | SNB-75 CNS 104% | SNB-19 CNS 98.9% | U251 CNS 97.7% | PC-3 prostate 94.3% | SK-MEL-5 melanoma 105% | UACC-62 melanoma 99.5% | LOX IMVI melanoma 94.9% | SK-MEL-28 melanoma 118%

COc1ccc(-c2csc(NC(=O)N3CCN(c4cc5c(cc4F)c(=O)c(C(=O)O)cn5C4CC4)CC3)n2)cc1
inactive: DU-145 prostate 10.6% | K-562 leukemia 11.7% | RXF 393 renal 34.4% | SF-268 CNS 20% | SF-539 CNS 20.6% | HCT-15 colon 14.6% | SNB-19 CNS 20.8% | SK-MEL-28 melanoma 33.7%
active: MALME-3M melanoma -11.4% | SF-295 CNS -4.61% | UACC-257 melanoma -17.6% | M14 melanoma 9.8% | HT29 colon 2.34% | SNB-75 CNS -2.38% | U251 CNS 6.54% | PC-3 prostate -0.577% | SK-MEL-5 melanoma -39.9% | UACC-62 melanoma -14.2% | LOX IMVI melanoma -76.4%

Clc1ccc(C(/C=C/c2sc(Cl)nc2Cl)=N/Nc2cc(Cl)cc(Cl)c2)cc1
inactive: DU-145 prostate 112% | K-562 leukemia 94.6% | MALME-3M melanoma 103% | MDA-MB-231 breast 103% | RXF 393 renal 110% | SF-268 CNS 99.4% | SF-295 CNS 104% | SF-539 CNS 106% | UACC-257 melanoma 99.1% | M14 melanoma 107% | HCT-15 colon 105% | SNB-19 CNS 96.4% | U251 CNS 101% | PC-3 prostate 96.7% | SK-MEL-5 melanoma 103% | UACC-62 melanoma 88.6% | LOX IMVI melanoma 98.4% | SK-MEL-28 melanoma 105%

COC(=O)C(Cc1ccccc1)NC(=O)NC(=O)NC(=O)CI (stereo not given)
active: K-562 leukemia -18.8% | MALME-3M melanoma -71% | UACC-62 melanoma 6.21% | LOX IMVI melanoma -78.8%
inactive: DU-145 prostate 91.2% | RXF 393 renal 63.9% | SF-268 CNS 71.8% | SF-295 CNS 103% | SF-539 CNS 87.7% | UACC-257 melanoma 103% | M14 melanoma 35.2% | HCT-15 colon 12% | HT29 colon 50.1% | SNB-75 CNS 98.9% | SNB-19 CNS 126% | U251 CNS 101% | PC-3 prostate 87.6% | SK-MEL-5 melanoma 89.7% | SK-MEL-28 melanoma 51.8%

O=C(O)c1cn(C2CC2)c2cc(N3CCN(C(=O)Nc4nc(-c5ccccc5)cs4)CC3)c(F)cc2c1=O
active: UACC-257 melanoma 9.92% | HT29 colon 4.04% | SNB-75 CNS 9.5% | U251 CNS 9.17% | SK-MEL-5 melanoma 3.08% | LOX IMVI melanoma -81.8%
inactive: DU-145 prostate 17.2% | K-562 leukemia 17.1% | MALME-3M melanoma 23.9% | RXF 393 renal 42.7% | SF-268 CNS 23.3% | SF-295 CNS 10.6% | SF-539 CNS 21% | M14 melanoma 31.6% | HCT-15 colon 29.9% | SNB-19 CNS 21.6% | PC-3 prostate 11.3% | UACC-62 melanoma 15.2% | SK-MEL-28 melanoma 52.9%

N#CC1=C(N)Oc2c(sc3c(Br)cccc23)C1c1ccc(Br)cc1 (stereo not given)
inactive: MALME-3M melanoma 60% | SF-268 CNS 33.9% | UACC-257 melanoma 41.4% | HCT-15 colon 22.4% | SNB-75 CNS 15% | SNB-19 CNS 52.6% | U251 CNS 14% | PC-3 prostate 15.3% | SK-MEL-5 melanoma 15.6% | UACC-62 melanoma 21.2% | LOX IMVI melanoma 21.6% | SK-MEL-28 melanoma 50.6%
active: DU-145 prostate 8.77% | K-562 leukemia 8.24% | RXF 393 renal -2.19% | SF-295 CNS 0.128% | SF-539 CNS -14.2% | M14 melanoma -0.594% | HT29 colon 1.76%

N#Cc1c(-c2ccc(Cl)cc2)nc(NCCO)[nH]c1=O
inactive: DU-145 prostate 104% | K-562 leukemia 103% | MALME-3M melanoma 98.8% | RXF 393 renal 116% | SF-268 CNS 89.6% | SF-295 CNS 95.3% | SF-539 CNS 95.9% | UACC-257 melanoma 107% | M14 melanoma 94.6% | HCT-15 colon 102% | HT29 colon 106% | SNB-75 CNS 81% | SNB-19 CNS 102% | U251 CNS 98.7% | PC-3 prostate 92.4% | SK-MEL-5 melanoma 107% | UACC-62 melanoma 84.4% | LOX IMVI melanoma 97.3% | SK-MEL-28 melanoma 112%
